# Assay outcomes from PubChem BioAssay.
# The list is not random: actives were taken first. Their share in the collection is about 1.1%.
# NR2F2 inh: inhibitors of human COUP-TFII (NR2F2) | P24468 | HEK293T NGFI-A luciferase reporter, luminescence | inhibition, % at 8.6 µM | actives 0.7% (n = 370,000);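 active = inhibition above a per-plate cutoff, mean inhibition of test wells between control levels plus 3 SD, cut at about 38% in these data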;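 note: cells cotransfected with COUP-TFII expression vector driving the NGFI-A reporter; 0% = median of COUP-TF2 test wells and 100% = reporter-only cells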
# GalR3 antagonist: human GalR3 antagonism | O60755 | HEK293 GalR3-CNG cAMP membrane potential fluorescence; galR3 body fused to GalR1 C-terminus | inhibition, % at 3 µM | actives 0.44% (n = 360,000) | AID 651719;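 active = inhibition above the screen-wide average plus 3 SD, cut at about 13% in these data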;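 note: forskolin and galanin both at EC90 stimulate the cells; cAMP rise reported by CNG channel membrane potential dye signal; 0% = forskolin plus galanin with DMSO and 100% = forskolin alone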
# NCOA1 inh: human NCOA1 inhibition. inhibition, % at 3.6 µM. AID 588354. HEK293 GAL4-SRC1 luciferase reporter, luminescence. actives 0.12% (n = 360,000). Q15788;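 active = inhibition above the campaign mean plus 3 SD, with each screening campaign given its own cutoff, cut at about 60% in these data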;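 note: 0% = DMSO treated cells and 100% = gossypol at 36 µM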
# SRC2 inh: human SRC2 (NCOA2) inhibition; HEK293 GAL4-SRC2 luciferase reporter, luminescence; Q15596; inhibition, % at 9 µM; AID 651957; actives 0.17% (n = 370,000);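 active = inhibition above the mean inhibition of all tested compounds plus 3 SD, set per campaign, cut at about 52% in these data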;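 note: 0% = DMSO treated cells and 100% = cells given Gossypol at 36 µM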
# Target sequence (Q15596 whole entry, looked up, the tested form may be a part): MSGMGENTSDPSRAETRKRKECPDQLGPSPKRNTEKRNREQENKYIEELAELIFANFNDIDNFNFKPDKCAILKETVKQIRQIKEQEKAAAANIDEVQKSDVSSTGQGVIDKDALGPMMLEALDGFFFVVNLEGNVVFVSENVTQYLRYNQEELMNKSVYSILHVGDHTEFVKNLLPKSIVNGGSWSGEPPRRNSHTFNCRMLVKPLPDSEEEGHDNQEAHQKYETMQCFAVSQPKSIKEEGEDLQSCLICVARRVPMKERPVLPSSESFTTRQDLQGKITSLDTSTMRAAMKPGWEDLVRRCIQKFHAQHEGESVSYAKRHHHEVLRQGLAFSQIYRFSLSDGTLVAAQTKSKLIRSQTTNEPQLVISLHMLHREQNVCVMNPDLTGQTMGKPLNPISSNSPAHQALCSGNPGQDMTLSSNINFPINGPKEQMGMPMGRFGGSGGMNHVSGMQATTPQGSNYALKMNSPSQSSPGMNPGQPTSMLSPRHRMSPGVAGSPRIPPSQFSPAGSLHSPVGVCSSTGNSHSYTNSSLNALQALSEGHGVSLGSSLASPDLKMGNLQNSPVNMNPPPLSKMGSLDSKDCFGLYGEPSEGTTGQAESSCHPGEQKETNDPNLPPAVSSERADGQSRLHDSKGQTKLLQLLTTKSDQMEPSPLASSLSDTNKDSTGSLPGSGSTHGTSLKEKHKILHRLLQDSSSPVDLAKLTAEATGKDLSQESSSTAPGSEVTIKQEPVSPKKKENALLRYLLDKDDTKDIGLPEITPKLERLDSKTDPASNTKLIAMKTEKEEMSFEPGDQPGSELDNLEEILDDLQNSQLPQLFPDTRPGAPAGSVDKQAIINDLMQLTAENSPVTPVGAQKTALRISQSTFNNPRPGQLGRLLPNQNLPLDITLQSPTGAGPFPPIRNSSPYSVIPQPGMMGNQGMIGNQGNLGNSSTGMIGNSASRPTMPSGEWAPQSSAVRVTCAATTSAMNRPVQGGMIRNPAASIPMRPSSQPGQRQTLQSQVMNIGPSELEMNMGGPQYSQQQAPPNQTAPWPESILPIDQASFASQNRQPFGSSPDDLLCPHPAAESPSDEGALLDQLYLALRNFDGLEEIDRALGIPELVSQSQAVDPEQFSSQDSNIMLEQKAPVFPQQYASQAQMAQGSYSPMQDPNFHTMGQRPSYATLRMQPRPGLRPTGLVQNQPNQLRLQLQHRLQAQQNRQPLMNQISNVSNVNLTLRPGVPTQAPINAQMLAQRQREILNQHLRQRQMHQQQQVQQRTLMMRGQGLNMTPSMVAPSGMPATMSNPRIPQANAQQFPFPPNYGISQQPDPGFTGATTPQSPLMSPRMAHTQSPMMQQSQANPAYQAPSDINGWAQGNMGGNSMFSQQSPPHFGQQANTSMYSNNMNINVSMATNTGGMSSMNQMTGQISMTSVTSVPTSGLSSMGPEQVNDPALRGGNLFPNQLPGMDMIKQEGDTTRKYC
# SRC3 inh: human NCOA3 inhibition; Q9Y6Q9; HEK293 GAL4-SRC3 luciferase reporter, luminescence; inhibition, % at 3.6 µM; actives 0.17% (n = 360,000);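 active = inhibition above a per-campaign cutoff, the mean of all compounds plus 3 SD, cut at about 60% in these data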;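 note: 0% = DMSO-treated cells and 100% = gossypol-treated cells at 36 µM; higher means less SRC3-driven luciferase light from the GAL4 reporter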
# LRH-1 inv ag: NR5A2 inverse agonism in reporter assay | O00482 | HEK293T StAR-luciferase reporter, LRH-1 transfected, 24 h | inhibition, % at 3.6 µM | actives 0.13% (n = 360,000) | AID 602396;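 active = inhibition above the mean inhibition of all tested compounds plus 3 SD, cut at about 73% in these data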;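 note: 0% = DMSO wells and 100% = reporter-only cells lacking LRH-1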
# GalR3 conf: GalR3 (human) antagonism, confirmation | shares compounds with GalR3 antagonist | HEK293 GalR3 CNG cAMP biosensor, membrane potential fluorescence; galR3 fused to GalR1 carboxy tail; challenged with forskolin and galanin at EC90 | inhibition, % at 3 µM | actives 59% (n = 1,600);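 active = inhibition above the primary screen's cutoff, the mean inhibition of all screened compounds plus 3 SD, cut at about 13% in these data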;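 note: 0% = forskolin plus galanin and 100% = forskolin alone with DMSO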
# HEK-CNG parental: counter-screen for GalR3 antagonists: nonspecific agonists in parental HEK-CNG cells; shares compounds with GalR3 antagonist; HEK293-CNG parental cells, cAMP membrane potential fluorescence; normalised: DMSO wells 0%, forskolin wells 100%; activation, % at 3 µM; actives 10% (n = 1,600); AID 652268; in the data active = activation above about 1.3%
# Numbers without * were called inactive; . = no result shown; ! = repeats disagree.
SMILES,NR2F2 inh,GalR3 antagonist,NCOA1 inh,SRC2 inh,SRC3 inh,LRH-1 inv ag,GalR3 conf,HEK-CNG parental
COc1ccc(OC)c(CN2C(=O)COc3ccccc3C2c2nnnn2C2CCCC2)c1 (stereo not drawn),-3,.,.,7,.,.,.,.
CCCCCn1c(=O)[nH]c2cc(C(=O)NC3CCN(Cc4ccccc4)CC3)ccc2c1=O,16,-9,8,4,8,13,.,.
Cc1cccc(-n2c(Cn3nc(C)c([N+](=O)[O-])c3C)n[nH]c2=S)c1,-18,17*,-1,-4,-14,-1,5,0
O=C(NCCOc1ccccc1)c1n[nH]c(=O)c2ccccc12,-27,20*,-10,-27,-20,-21,1,0
CCC(=O)OCCNc1cc(Sc2nccn2C)c2nonc2c1[N+](=O)[O-],13,41*,7,-33,-1,-16,21*,0
O=C(CCN1CCN(c2ccccc2)CC1)c1ccc(Cl)cc1,-1,-7,-8,-6,5,-3,.,.
Cc1ccc(OCC(=O)NS(=O)(=O)c2ccccc2)cc1,9,-3,-4,7,-13,-7,.,.
CCOC(=O)CC[C@@H]1CC[C@]2(CCCN(C(=O)C3CCCC3)C2)O1,-14,.,.,10,.,.,.,.
Cc1ccc(NC(=O)OCc2ccccc2S(C)=O)cc1 (stereo not drawn),-7,15*,-8,-1,-13,-10,29*,0
CCOc1ccc(NC(=O)c2ccc(OCC3CCCO3)cc2)cc1S(=O)(=O)N(CC)CC (stereo not drawn),13,-6,1,4,7,-6,.,.
COc1cc(C2c3c(-c4cc(Cl)c(C)cc4O)n[nH]c3C(=O)N2Cc2cccnc2)ccc1O (stereo not drawn),-5,33*,-29,-13,6,-25,24*,0
COc1ccc(C2=Nn3c(nnc3C3CCCCC3)SC2)cc1OC,-87,49*,-64,-30,-34,18,48*,1
CCn1c(=O)n(CC(=O)N2CCOCC2)c(=O)c2ccccc21,16,.,.,2,.,.,.,.
Nc1c(Cl)cc(-c2csc(NC(CO)c3nc4ccccc4n3CCOCCO)n2)cc1Cl (stereo not drawn),-18,64*,-10,-43,-28,9,8,0
CCCN1CCS(=O)(=O)N(Cc2cn(Cc3ccc(Cl)cc3)nn2)C(C(=O)OC)C1 (stereo not drawn),-5,.,.,-5,.,.,.,.
C=CCN(C)C(C#Cc1ccccc1)c1ccccc1C(F)(F)F (stereo not drawn),6,.,.,.,.,.,.,.
CCN(CC)c1ccc2cc(-c3nc4ccccc4[nH]3)c(=O)oc2c1,.,.,-35,.,-31,-42,.,.
CCCCNC(=O)NCCCN1CCN(c2ccc(F)cc2)CC1,1,.,.,19,.,.,.,.
CC1(C)C(=O)Nc2ccccc2N1C(=O)COC(=O)c1cc(S(=O)(=O)N2CCOCC2)ccc1F,2,39*,10,-34,13,13,16*,0
CCOC(=O)[C@]12CCCCC/C=C\1N(CCc1ccc(Cl)cc1)C(=O)[C@H]2CC(=O)NCCCOC,9,.,.,2,.,.,.,.
CC(=O)c1cc(-c2cc(C(=O)O)cc([N+](=O)[O-])c2)c(=O)n2c1CCC2,-19,.,.,2,.,.,.,.
COc1ccc(-c2nnn(CC(=O)N(CC(=O)NC3CCCC3)Cc3ccco3)n2)cc1OC,-18,21*,-11,17,-1,4,14*,0
Cc1ccc(CSc2nnc(-c3n[nH]c4c3CCC4)n2N)cc1,4,.,.,-21,.,.,.,.
Cc1ccc(NC(=O)[C@@H]2CC(=O)O[C@@H]2c2ccccc2)cc1C,-26,.,.,-22,.,.,.,.
O=C(Nc1ccccc1)c1ccc(CN2CCc3ccccc3C2)cc1,35,92*,-1,-13,-16,5,102*,0
SMILES,NR2F2 inh,GalR3 antagonist,NCOA1 inh,SRC2 inh,SRC3 inh,LRH-1 inv ag,GalR3 conf,HEK-CNG parental
Cc1ccc(S(=O)(=O)N2CCN(CCO)CC2)cc1-c1nnc2c3ccccc3c(C)nn12,5,30*,4,-1,-5,-4,43*,2.9*
O=[N+]([O-])c1c(Nc2ccc(O)cc2)cc(Cl)c2nonc12,15,58*,-79,-22,-52,15,51*,0
COc1ccc(OC)c(-c2nnc3n2N=C(c2ccc(OC)c(OC)c2)CS3)c1,-130,50*,-45,1,5,41,34*,1.5*
Cc1ccc(-c2nnc(COC(=O)c3cc(=O)[nH]c4ccccc34)o2)cc1,8,13*,1,15,-4,3,1,0
O=C(COc1ccccc1)Nc1cc(C(F)(F)F)ccc1N1CCCC1,22,-6,4,18,-21,8,.,.
O=C(N/N=C/c1cc(Br)ccc1O)C(=O)Nc1ccccc1OC(F)(F)C(F)F,13,15*,22,4,60,-17,57*,-2
COc1ccc(-c2nn3c(C4CCCCC4)nnc3s2)cc1OC,-20,17*,-20,-41,-17,35,24*,1
Cc1ccc(S(=O)(=O)N2CCOCC2)cc1NC(=O)c1cccc(S(=O)(=O)N2CCCC2)c1,2,.,8,-1,9,3,3,0
COc1cccc(-c2cc(C(=O)Nc3ccc(N(C)C(C)=O)cc3)c3cc(Br)ccc3n2)c1,-24,19*,-2,23,17,4,10,1.4*
COc1ccc(-c2cn(-c3ccc(C)c(Cl)c3)c(=S)[nH]2)cc1OC,-5,41*,4,-30,-20,11,102*,-2
COc1ccc2c(c1)CCCN2C(=O)C1CCCN(S(=O)(=O)c2ccc(C)c(C)c2)C1 (stereo not drawn),29,.,.,6,.,.,.,.
Cc1nc(C)n(CC(=O)N2CCCC(C(=O)c3cccc4ccccc34)C2)n1 (stereo not drawn),-46,13*,-7,-69,-4,-33,-1,0
CCCC(=O)Nc1nnc(-c2ccc3c(c2)OCCO3)o1,-11,14*,-45,-18,-13,-43,8,0
O=C(COC(=O)c1ccccc1F)NNC(=O)c1ccccc1,0,0,16,4,-8,-4,.,.
O=C(CN1CCN(Cc2ccccc2F)C1=O)NC1CCCC1,-8,13*,4,-27,9,-2,4,0
CC(=O)/C(N=Nc1ccc2c(c1)OCO2)=C(\C)O,-14,-1,-35,-33,-48,-16,.,.
O=C(COC(=O)c1ccc([N+](=O)[O-])s1)NC(c1ccccc1)c1ccccc1,-2,22*,8,-2,-15,14,0,0
